For 21 compounds, growth inhibition results are on record in PubChem BioAssay (NCI).

Where “and” joins values, the source holds several entries; their conditions need not be identical. Identical values can stand only once. Compounds without any hit were thinned out: in the full panel of roughly 79,000, 15% have a hit. A number with no mark means an inactive call. Calls of active or inactive are those of the source. No stated cut-off is given here; in the data, active means growth inhibition above about 70%; inactive means the rest.

The nature of test [1]: NCI Yeast Anticancer Drug Screen. Data for the rad50 strain (AID 155).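 Further: 0% = growth of vehicle-only cultures of the same strain.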 Particulars: S. cerevisiae rad50 strain growth inhibition; at 50.0 µM; stronger effect = higher value. Summed up: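 Growth of the mutant yeast was measured after compound exposure and referenced to vehicle-treated cultures.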
Test [2] is described as follows: NCI Yeast Anticancer Drug Screen. Data for the mec2-1 strain (AID 157). Particulars: S. cerevisiae mec2-1 strain, at 50.0 µM, stronger effect = higher value. The method, boiled down: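 Compounds were applied to mec2-1 yeast cells. Their growth was then compared with that of vehicle-treated cultures to give growth inhibition.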
The nature of test [3]: NCI Yeast Anticancer Drug Screen. Data for the sgs1 mgt1 strain (AID 161).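 Further: 0% = growth of cultures given vehicle only.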 As to conditions: S. cerevisiae sgs1 mgt1 strain, at 50.0 µM, stronger effect = higher value. The method, boiled down:
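Compounds are added to genetically altered yeast, and growth is compared with cultures given vehicle alone to give percent inhibition.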

Test [4] in a line: NCI Yeast Anticancer Drug Screen. Data for the cln2 rad14 strain (AID 165).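 Further: 0% = growth equal to vehicle treated cultures.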 Particulars: S. cerevisiae cln2 rad14 strain, at 50.0 µM, stronger effect = higher value. Summed up:
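Strain: cln2 rad14 yeast, altered in cell cycle control and DNA damage repair. Read-out: growth inhibition vs vehicle.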

Test [5] is described as follows: NCI Yeast Anticancer Drug Screen. Data for the bub3 strain (AID 167). As to conditions: S. cerevisiae bub3 mutant strain, at 50.0 µM, stronger effect = higher value. The method, boiled down: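 Whole-cell yeast assay. The mutant strain was incubated with compounds, and growth inhibition was determined by comparison with vehicle-treated cells.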
Test [6] can be described thus: NCI Yeast Anticancer Drug Screen. Data for the mlh1 rad18 strain (AID 175). As to conditions: S. cerevisiae mlh1 rad18 strain growth inhibition; at 50.0 µM; stronger effect = higher value. The method, boiled down: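 A repair-deficient yeast strain is exposed to test compound, and growth is scored relative to vehicle-treated controls.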

In the case of `Cc1cccc(C(=O)[O][Pb]([CH3])([CH3])[CH3])c1`, the growth inhibition in test [1] is 16.1%; in test [2], -53.7%; in test [3], 21%; in test [4], -20%; in test [5], -9.65%; in test [6] it was 36.2%.

As for `CN(C(=[Se])[Se]C(=[Se])N(C)C1CCCCC1)C1CCCCC1`, the growth inhibition in test [1] is 19.4%; in test [2] it was 5%; in test [3], 8.35%; in test [4] it was 18.4%; in test [5], 0.4%; in test [6] it was 12.6%.

Take `CCOC(=O)/C(=C\c1ccc(OC)cc1)[Se]c1ccccc1`: the growth inhibition in test [1] was 50%; in test [2] it was -11%; in test [3] it was 39.5%; in test [4] it was 13.8%; in test [5], 44.6%; in test [6], 59.9%.

`CCN(CC)C(=O)N1CC2CCC(C1)N2C`: the growth inhibition in test [1] is -4.6%; in test [2], 3.55%; in test [3] it was -6.9%; in test [4], -5.45%; in test [5], -9.95%; in test [6] it was -10.2%.

As for `ClCCN(CCCl)c1ccc(-c2csc(Cc3ccccc3)n2)cc1`, the growth inhibition in test [1] was -2%; in test [2], -7.35%; in test [3] it was -2.7%; in test [4] it was -20%; in test [5], -4.3%; in test [6], -19.9%.

For `CC1(C)N=C(N)N=C(N)N1c1ccc(CCc2ccc(Cl)c(S(=O)(=O)F)c2)c(Cl)c1`, the growth inhibition in test [1] is 99.3% (active); in test [2], 99.5% (active); in test [3], 99.3% (active); in test [4], 93.8% (active); in test [5], 98.3% (active); in test [6], 99.7% (active).

As to `CC[n+]1c(/C=C/c2ccc(N(CCCl)CCCl)cc2)ccc2cc(NC(=O)/C=C/c3ccccc3)ccc21`, the growth inhibition was 82.1% (active) in test [1]; 86.5% (active) in test [2]; 87.7% (active) in test [3]; 85.5% (active) in test [4]; 86.5% (active) in test [5]; 82% (active) in test [6].

For `NC(N)=N/N=C/C(=N\N=C(N)N)C(O)C(O)C(O)C(O)CO` (stereo unspecified), the growth inhibition was -10.3% and 44.2% in test [1]; -20.9% and -3.55% in test [2]; -16.1% and 31.9% in test [3]; -22.6% and 15.1% in test [4]; -3.8% and 7.3% in test [5]; -22.4% and 15.9% in test [6].

As to `Nc1nc(N)[nH]c(=O)n1`, the growth inhibition in test [1] is -20.1%; in test [2], -12.5%; in test [3], -39%; in test [4] it was -29.4%; in test [5] it was -36.4%; in test [6], -40%.

With `O=C(O)COc1nc(Cl)c(Cl)cc1Cl`, the growth inhibition is 3.3% in test [1]; 6% in test [2]; 12.5% in test [3]; -1.75% in test [4]; 15.6% in test [5]; 1.15% in test [6].

For the compound `CC[N+](CC)(CC)CC`, the growth inhibition in test [1] was -16.7% and -6.2%; in test [2] it was 2.1% and -17.7%; in test [3] it was 6.6% and -1.6%; in test [4], -10.4% and 2.05%; in test [5], 0.8% and -1.3%; in test [6] it was -15.8% and -4.9%.

Consider `Cc1ccc(Cl)c([N+](=O)[O-])c1`, for which the growth inhibition is -23.7% in test [1]; -52.5% in test [2]; -30.4% in test [3]; -3.25% in test [4]; -20.1% in test [5]; -9.75% in test [6].

In the case of `Cc1ccc(C2=NOP(c3ccccc3)(c3ccccc3)(c3ccccc3)C2)cc1`, the growth inhibition is 19.5% in test [1]; 2.7% in test [2]; 39% in test [3]; -37.8% in test [4]; 23.6% in test [5]; 23.9% in test [6].

Consider `Cc1nc(N)sc1S(=O)(=O)F`, for which the growth inhibition in test [1] is -41.9%; in test [2], -29.7%; in test [3], -21.6%; in test [4], -14.1%; in test [5], -29.4%; in test [6] it was -5.15%.

Regarding `CCN1C(=O)C(=C/C=C/C=C2/N(C)c3ccccc3C2(C)C)C(=O)N(CC)C1=S`, the growth inhibition was -28.9% in test [1]; -8.25% in test [2]; -11.3% in test [3]; -32.5% in test [4]; 0.45% in test [5]; 0.35% in test [6].

`O=S(=O)(Cl)OO/C=C\OOS(=O)(=O)Cl`: the growth inhibition in test [1] was 18.2%; in test [2], 2.8%; in test [3], 12.7%; in test [4] it was -19.2%; in test [5], 11%; in test [6] it was -1.65%.

Turning to `CC(=O)c1ccc(N2CCNCC2)cc1`, the growth inhibition is -27.6% in test [1]; -49.8% in test [2]; -3.95% in test [3]; 16.6% in test [4]; -14.2% in test [5]; -22.1% in test [6].

Take `CC1(C)CCC(C)(C)c2c1ccc(O)c2Cc1c(O)ccc2c1C(C)(C)CCC2(C)C`: the growth inhibition in test [1] was 3.55%; in test [2] it was -30.8%; in test [3] it was -39%; in test [4], -17.2%; in test [5] it was -41.2%; in test [6], -6.8%.

On to `CC(C)(C)NC(=O)CCl`, for which the growth inhibition in test [1] was -9.6%; in test [2], -1.35%; in test [3], -6.1%; in test [4], -10.2%; in test [5] it was 7.45%; in test [6], -7.85%.

As for `COc1ccc([As]=O)cc1[N+](=O)[O-]` (stereo unspecified), the growth inhibition in test [1] was 13.2%; in test [2], 1.15%; in test [3] it was 11.1%; in test [4], 14.2%; in test [5] it was -19%; in test [6], 8.2%.

As to `COc1cc([C@@H]2c3cc(O)c(OC)cc3C[C@H]3C(=O)OC[C@@H]23)ccc1O`, the growth inhibition in test [1] is 20.1%; in test [2] it was -13.7%; in test [3], 26.2%; in test [4], 10.3%; in test [5], 25.3%; in test [6], -1.6%.
